This note sets out measurements from PubChem BioAssay.

“And” between values parts separate entries of the source, which are not always exact repeats. Equal entries are not always repeated. Inconclusive results are not listed. The source made the active and inactive calls. Unless noted, cut-off not given; nearly all actives show AC50 up to about 26 µM.

Assay [1] in a line: liver-stage malaria parasite growth inhibition, primary screen, cell-based, HepG2, luciferase luminescence, HepG2 viability (AID 624349; in the data active means parasite load remaining mostly below about 12%, no sharp cut-off; inactive means mostly above about 10%;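 further: 100% = mean of DMSO negative control wells on the same plate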). The conditions noted are these: P. berghei liver stage in HepG2, luciferase luminescence, concentration not given here; parasite load remaining: stronger effect = lower value; viability: measured here: HepG2 viability without parasites.
The test system of assay [2] is Aerobactin synthetase IucA (Klebsiella pneumoniae). Nature of the assay: IucA aerobactin synthetase inhibitors, biochemical, Tocris library, absorbance (AID 1345561; call rule not given here;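 further: 100% = enzyme without compound and 0% = no enzyme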). As to conditions: purified IucA enzyme assay, absorbance (OD) read-out; stronger effect = lower value;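 tested at 8 µM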.
Assay [3] is described as follows: growth inhibition of DIPG glioma cells, dose response, cell-based, SU-DIPG-XVII, MIPE5.0, CellTiter-Glo, qHTS (AID 1347060).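 On AC50: cells exposed to compound for 48 hours before viability readout.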 The conditions noted are these: SU-DIPG-XVII viability, CellTiter-Glo ATP luminescence. On the technique in general: In ATP-based viability assays light output follows the ATP content of the culture.
Assay [4] is described as follows: growth inhibition of DIPG glioma cells, dose response, cell-based, SU-DIPG-XIII, MIPE5.0, CellTiter-Glo, qHTS (AID 1347064; cut-off not given, nearly all actives have AC50 up to about 23 µM;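 on AC50: cells exposed to compound for 48 hours before the viability read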). As to conditions: SU-DIPG-XIII viability, CellTiter-Glo ATP luminescence.
Assay [5] is described as follows: viability loss in pontine glioma line – cell-based, SU-DIPG-XXV, MIPE5.0, CellTiter-Glo, qHTS, dose response (AID 1347065).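 Further: cells exposed to compound for 48 hours before ATP readout.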 The conditions noted are these: CellTiter-Glo ATP luminescence.
The nature of assay [6]: JHH-DIPG-1 glioma cell viability, MIPE5.0 library, CellTiter-Glo luminescence, qHTS (AID 1347067).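 Further: cells exposed to compound for 48 hours before readout.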 As to conditions: JHH-DIPG-1 glioma viability, CellTiter-Glo ATP luminescence.
Assay [7] is described as follows: SU-DIPG-XXV glioma cell viability, MIPE5.0 library, qHTS (AID 1347068; cut-off not given, nearly all actives have IC50 up to about 30 µM;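 on IC50: cells exposed to compound for 48 hours before viability readout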). On the technique in general: In qHTS, concentration-response curves come from the screen itself.
Assay [8] can be described thus: sensitizers of A549 cells to miR-34 induction, primary screen, imaging, A549 dox-inducible miR-34, nuclei and caspase counts (AID 1347080;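 active means compounds whose cell count with miR-34 switched on is under 0.7 times the count with it off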). As to conditions: A549 miR-34 inducible, Hoechst nuclei count, 48 h.
The nature of assay [9]: viability rescue of complex I mutant cybrids, primary screen, cell-based, galactose medium, ATP luminescence (AID 1645843;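 active means z-score of at least 1.8 in each of two replicates, scored against plate mean and spread of sample wells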;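 further: positive z means more ATP and so rescue of galactose-driven cybrid death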). The conditions noted are these: complex I mutant cybrid cells, 72 h, stronger effect = higher value.
A short description of assay [10]: growth inhibition of DIPG glioma cells, dose response, cell-based, JHH-DIPG-1, MIPE4.0, CellTiter-Glo, qHTS (AID 1347062; cut-off not given, nearly all actives have AC50 up to about 27 µM;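 on AC50: cells exposed to compound for two days before readout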). As to conditions: JHH-DIPG-1 viability, CellTiter-Glo ATP luminescence.
The nature of assay [11]: SU-DIPG-VI glioma cell viability, MIPE4.0 library, CellTiter-Glo luminescence, qHTS (AID 1347066; cut-off not given, nearly all actives have AC50 up to about 30 µM;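 further: cells exposed to compound for 48 hours before readout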). The conditions noted are these: CellTiter-Glo ATP luminescence.
Assay [12] can be described thus: growth inhibition of DIPG glioma cells, dose response, cell-based, SU-DIPG-XIII, MIPE4.0, CellTiter-Glo, qHTS (AID 1347061; cut-off not given, nearly all actives have AC50 up to about 37 µM;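 further: cells exposed to compound for 48 hours before readout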). As to conditions: SU-DIPG-XIII viability, CellTiter-Glo ATP luminescence.
Assay [13] can be described thus: growth inhibition of DIPG glioma cells, dose response, cell-based, SU-DIPG-IV, MIPE4.0, CellTiter-Glo, qHTS (AID 1347063; cut-off not given, nearly all actives have AC50 up to about 30 µM;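 further: compound exposure lasted 48 hours before the viability readout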). The conditions noted are these: SU-DIPG-IV viability, CellTiter-Glo ATP luminescence.
Assay [14] in a line: modifiers of HSF1 nuclear foci, imaging, Selleck Cancer Library (AID 1347162; in the data active means plate-normalised HSF1 focus index below about 0.46). The conditions noted are these: human cells, at 10 µM; SSMD: measured here: HSF1 foci SSMD mean; cell count: measured here: cell number; plate-normalised HSF1 focus index: stronger effect = lower value.
Assay [15] can be described thus: survival rescue of mitochondrial mutant cells in low glucose, primary screen, MELAS cybrids, Rieske KO mouse fibroblasts, CellTiter-Glo (AID 1508586;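 active means mean z-score across replicates of 1.96 or higher in either the MELAS or the Rieske mutant cell line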;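 further: z relative to plate mean and SD of compound and empty wells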).
[16] abbreviates: stronger effect = lower value, cell number ratio, induced over uninduced.
[17] abbreviates: measured here: relative caspase fold change +Dox/-Dox.
The mark [18] stands for this setting: measured here: total cells with miR-34 induction, stronger effect = lower value.
Setting [19] is: measured here: total cells without miR-34 induction.

Usually viability stands for a per cent measure of how many cells are alive, often set against a control. Broadly, the remaining activity is the signal under treatment as a percentage of the control signal. As a reminder, the AC50 is the concentration giving half of the maximal activity seen. For orientation: IC50 means the concentration needed to halve the response being measured. Take `Cc1cc(I)ccc1Nc1c(C(=O)NOCC2CC2)cc(F)c(F)c1F`: the parasite load remaining in assay [1] is 55.5% (inactive). Further, in [1], the viability was 67.8%. Moreover, the remaining activity in assay [2] was 104% (inactive). The half-maximal activity concentration (AC50) is 5.9 µM (active) in [3], 6.61 µM (active) in [4], 9.34 µM (active) in assay [5] and 4.17 µM (active) in assay [6]. In assay [7], the IC50 was 10.5 µM (active). Also, the fold change in assay [8] (setting [16]) is 1.12 (inactive); in assay [8] (setting [17]), 1.32. Also, the cell count in assay [8] (setting [18]) was 1290; in assay [8] (setting [19]), 1150. Also, the z-score in assay [9] was -0.65 (inactive).
For `Cc1ccc(/C=N/NC(=O)c2ccccc2Oc2ccccc2)o1`, the remaining activity in assay [2] was 79% (inactive). Also, the result in assay [3], in [10], in assay [5], in assay [11], in [6] and in [7] was inactive. Also, the figures for the fold change in [8] (setting [16]) and in assay [8] (setting [17]) were 0.862 (inactive) and 1.34, respectively. The figures for the cell count in assay [8] (setting [18]) and in assay [8] (setting [19]) were 7340 and 8520, respectively. The z-score in assay [9] was -0.2 (inactive).
In the case of `CCOC(=O)C1=C(N)Oc2ccc(Br)cc2C1C(C#N)C(=O)OCC` (centres undefined), in [2], the remaining activity was 92.3% (inactive). Also, the concentration at half-maximal activity (AC50) was 26.3 µM (active) in assay [3], 23.5 µM (active) in assay [10], 23.5 µM (active) in [5] and 20.9 µM (active) in [11]. The outcome in [12] and in assay [7] was inactive. For the same compound, the fold change in assay [8] (setting [16]) is 1.02 (inactive); in assay [8] (setting [17]), 1.4. For the same compound, the cell count is 6950 in assay [8] (setting [18]) and 6840 in [8] (setting [19]). Moreover, in assay [9], the z-score is -0.87 (inactive).
As for `CCOC(=O)C1=C(C)NC(=S)NC1c1cccc(O)c1` (centres undefined), the remaining activity in [2] was 109% (inactive). Besides, the call in assay [3], in assay [12], in assay [4], in assay [11], in assay [6] and in [7] was inactive. Further, the fold change was 0.947 (inactive) and 1.05 (inactive) in assay [8] (setting [16]); 1 and 0.625 in [8] (setting [17]). The cell count in assay [8] (setting [18]) is 2900 and 8090; in [8] (setting [19]) it was 3060 and 7690. Moreover, the z-score in [9] is 0.085 (inactive).
For the compound `COC1CCC(C(=O)c2ccc3nc4c(cc3c2)CCCO4)CC1` (centres undefined), the remaining activity in [2] is 99.8% (inactive). Further, the compound was called inactive in assay [3], in [4], in assay [5] and in assay [7]. Moreover, the AC50 in assay [10] is 20.9 µM (active); in assay [13] it was 9.35 µM (active). Moreover, the results for the fold change in assay [8] (setting [16]) and in assay [8] (setting [17]) were 0.932 (inactive) and 1.27, respectively. Moreover, the cell count in assay [8] (setting [18]) was found to be 8170; in assay [8] (setting [19]), 8760. The z-score in assay [9] was 0.32 (inactive).
As to `CC(C)[C@H](CO)Nc1nc(Nc2ccc(C(=O)O)c(Cl)c2)c2ncn(C(C)C)c2n1`, the remaining activity in assay [2] is 110% (inactive). For the same compound, the outcome in [3], in [12], in assay [4], in assay [6] and in [7] was inactive. In addition, in assay [11], the AC50 was 23.5 µM (active). The results for the fold change in [8] (setting [16]) and in assay [8] (setting [17]) were 0.902 (inactive) and 0.706, respectively. The cell count in assay [8] (setting [18]) came to 8820; in assay [8] (setting [19]), 9770. Moreover, the z-score in [9] was 0.185 (inactive).
For the compound `O=C(O)CCc1ccc(NCc2cccc(Oc3ccccc3)c2)cc1`, the remaining activity in assay [2] is 92.7% (inactive). Also, the compound was called inactive in [3], in [12], in assay [10], in assay [13], in [4] and in assay [5]. Also, the call in [11], in assay [6] and in assay [7] was inactive. Moreover, the SSMD in assay [14] came to 3.5. Further, in assay [14], the cell count is 6830. Moreover, the plate-normalised HSF1 focus index in [14] was 1.21 (inactive). The z-score in [15] (MELAS cybrid survival, CellTiter-Glo 48 h, stronger effect = higher value) is -0.374 (inactive); in assay [15] (Rieske KO mouse fibroblast survival, CellTiter-Glo 72 h) it was 0.82; in [9] it was 0.215 (inactive) and -0.155 (inactive).
